Rows were chosen to be rich in hits. Some 12% of all compounds tested hit in one or more screens of this group.
Pf growth 48h = P. falciparum growth inhibition at 48 hours (one generation). P. falciparum luciferase growth in erythrocytes, 48 h. Potency, µM (series often up to 28.7 µM), inactives show at the highest dose activity change, negative = inhibition, actives largely listed as inhibitors. actives 5.9% (n = 310,000); note: % is set by controls: 0 for no effect and ±100 for the full control effect
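Cell-based growth assay: transgenic P. falciparum expressing firefly luciferase, cultured in red cells within RPMI 1640 containing 0.5% w/v Albumax, 24 mM bicarbonate and gentamycin. A drop in luciferase activity indicates inhibition.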
AmpC inh no detg = inhibitors of E. coli AmpC beta-lactamase without detergent; P00811; AmpC nitrocefin hydrolysis, absorbance 480 nm, 0.0001% Triton; Potency, µM (series often up to 57.1 µM), without a hit: at the highest dose activity change, negative = inhibition, actives largely listed as inhibitors; actives 0.52% (n = 330,000); AID 485341;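 note: plate controls were no compound for no effect and no enzyme for full effect; nearly all actives have a fitted effect of over 20% in size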
Target sequence (P00811 whole entry, looked up): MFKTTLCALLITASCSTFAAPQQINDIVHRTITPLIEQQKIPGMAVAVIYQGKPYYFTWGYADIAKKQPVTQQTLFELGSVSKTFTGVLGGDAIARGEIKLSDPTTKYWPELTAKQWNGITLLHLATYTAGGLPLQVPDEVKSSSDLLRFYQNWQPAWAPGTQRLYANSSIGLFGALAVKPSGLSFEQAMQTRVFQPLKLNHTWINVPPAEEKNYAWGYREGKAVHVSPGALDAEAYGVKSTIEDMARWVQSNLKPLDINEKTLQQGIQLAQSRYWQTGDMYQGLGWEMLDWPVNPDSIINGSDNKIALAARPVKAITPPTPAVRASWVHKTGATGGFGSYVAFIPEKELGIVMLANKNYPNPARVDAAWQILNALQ
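AmpC (5.3 nM in the dispensed reagent) in 20 mM phosphate pH 7.0 with 0.01% (detergent screen) or 0.0001% Triton X-100 was preincubated with compounds for 15 min at room temperature. Nitrocefin was then added from an 800 uM solution, and hydrolysis was followed at 480 nm.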
AmpC detergent = inhibitors of E. coli AmpC beta-lactamase with detergent; AID 485294; AmpC hydrolysis of nitrocefin, absorbance 480 nm, 0.01% Triton; Potency, µM (series often up to 114 µM), without a hit: at the top dose activity change, negative = inhibition, most hits filed as inhibitors; actives 0.041% (n = 370,000);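 note: 0% = no-compound wells and -100% = no-enzyme wells; nearly all actives have a fitted effect of over 25% in size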
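AmpC (5.3 nM in the dispensed reagent) in 20 mM phosphate pH 7.0 with 0.01% (detergent screen) or 0.0001% Triton X-100 was preincubated with compounds for 15 min at room temperature. Nitrocefin was then added from an 800 uM solution, and hydrolysis was followed at 480 nm.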
SARS PLpro yeast = inhibitors of SARS-CoV papain-like protease in yeast | Potency, µM (titrated, usually from 32.9 µM), without a hit: top-dose activity, positive = growth rescue, usual class: activators | AID 485353 | S. cerevisiae expressing SARS-CoV PLpro, growth rescue | actives 0.19% (n = 330,000); calls by dose curve; note: 0% is about no effect; nearly all actives have a fitted effect of over 55% in size
Pf growth 96h = inhibits malaria parasite growth, 96 h; P. falciparum luciferase reporter growth, 96 h; Potency, µM (titrated, usually from 28.7 µM), without a hit: at the highest dose activity change, negative = inhibition, hits mostly inhibitors; actives 6.9% (n = 320,000); AID 504834; note: % is set by controls: 0 for no effect and ±100 for the full control effect
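96 h incubation, 37 C, 5% CO2, of luciferase-reporter P. falciparum-infected RBCs (2% hematocrit, 0.05% parasitemia final) with test compounds; endpoint luminescence.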
Sm TGR inh = inhibitors of Schistosoma mansoni thioredoxin glutathione reductase | Potency, µM (series often up to 114 µM), for inactives: at the highest dose activity change, negative = inhibition, actives largely listed as inhibitors | purified TGR, DTNB reduction, TNB absorbance 405 nm | actives 3% (n = 360,000); note: % is set by controls: 0 for no effect and ±100 for the full control effect; nearly all actives have a fitted effect of over 60% in size
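Kinetic colorimetric format: TGR-catalysed, NADPH-driven DTNB reduction monitored via TNB absorbance. Enzyme dispensed at 20 nM; compound exposure 15 min at room temperature before reaction start.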
An asterisk follows results filed as active; ? = inconclusive; / = no result given; [ ] = dose if it differs, or a comment. Unless noted, calls come from the whole dose curve; as a rule, active = well fitted curve in the direction sought with a large enough effect; inconclusive = small, poorly fitted or top-dose-only effect, or another doubt; inactive = no such curve, though single readings can be large; an effect the other way counts as inactive or inconclusive. Potency is the fitted concentration of half-maximal effect.

SMILES	Pf growth 48h	AmpC inh no detg	AmpC detergent	SARS PLpro yeast	Pf growth 96h	Sm TGR inh
CCOC(=O)C(NC(=O)c1ccccc1Cl)(Nc1ccc(C)c(C)c1)C(F)(F)F (stereo not given)	?	-7.2%	-7.7%	-1.0%	1.7%	7.2%
CCc1nn2c(=O)cc(COC(=O)c3cccc(NC(=O)c4ccccc4C)c3)nc2s1	/	/	13.9%	/	/	10.0%
OC(COc1ccc(Cl)cc1Cl)Cn1ccnc1 (stereo not given)	/	-8.5%	?	-2.4%	-12.6%	7.1%
CCc1nnc(NS(=O)(=O)c2ccc(NC(=O)/C=C/c3ccc(OC)cc3OC)cc2)s1	6.1%	-50.9%	-8.2%	5.7%	?	-1.1%
COCc1nc2ccccc2n1Cc1ccccc1	30.0%	1.5%	2.6%	10.0%	?	-23.1%
CCc1ccc(NC(=O)c2ccc(C3SCC(=O)N3CCc3ccccc3)cc2)cc1 (stereo not given)	/	-6.3%	-2.5%	-0.5%	?	0.4%
COc1ccc(OCC#CCN2CC(C)OC(C)C2)cc1 (stereo not given)	-16.5%[5.75 µM]	2.5%	?	12.9%	?	7.08µM*
COc1ccc(Br)cc1/C=N/NC(=O)c1ccc(OC)c(OC)c1	4.15µM*	1.9%	2.1%	-1.5%	-3.9%	5.8%
CN(C)N=C1c2cc(S(=O)(=O)N(C)C)ccc2-c2ccc(S(=O)(=O)N(C)C)cc21	13.1µM*	94.5%	0.4%	0.4%	11.7µM*	4.4%
CCCCCN1C(C(=O)c2ccccc2)=C(NC(=O)c2ccc(C)cc2)c2ccccc2S1(=O)=O	/	/	24.0%	/	/	-11.2%
O=C(O)CCC(=O)Nc1sc2c(c1C(=O)Nc1ccccc1)CCCCC2	10.2%	-28.0%	-4.4%	1.7%	2.33µM*	-9.8%
CCCCc1cc(=O)oc2cc(OCC(=O)NCc3ccccn3)c(Cl)cc12	22.0%	-5.8%	4.0%	2.4%	-25.5%	20.3%
Cc1cccc(C)c1-n1cccc1/C=C1\SC(=S)N(c2cccc(C(=O)O)c2)C1=O	10.8%	52.5%	5.4%	-27.1%	-14.7%	1.4%
COc1ccc2c(c1OC)CN1CCc3cc4c(cc3[C@@H]1[C@@H]2O)OCO4	?	-35.4%	?	9.6%	9.28µM*	-3.2%
COc1ccc(NC(=O)N(C)C[C@H]2Oc3ccc(NS(=O)(=O)c4c(C)noc4C)cc3C(=O)N([C@H](C)CO)C[C@@H]2C)cc1	/	33.5%	/	-0.6%	/	/
COc1ccc(-[n+]2c(-c3ccccc3)cc(-c3ccccc3)cc2-c2ccccc2)cc1	0.828µM*	14.8%	-6.2%	9.5%	0.294µM*	-15.9%
COc1cccc(C(=O)NN2C(=O)C3C4C=CC(O4)C3C2=O)c1 (stereo not given)	/	-9.6%	-3.0%	0.4%	29.4%	20µM*
CCOC(=O)c1sc(=N)n(-c2ccc(OC)cc2)c1C	49.0%	-15.8%	3.3%	1.6%	7.3%	3.2%
Cc1cc(=O)[nH]c2nnc(SCC(=O)Nc3ccc(F)cc3F)n12	/	/	1.3%	/	/	14.3%
COc1ccc(N2CCN(Cc3cccn3-c3nnc(N4CCN(C5CCCCC5)CC4)s3)CC2)cc1	/	/	1.3%	/	/	-15.9%
Cc1ccc(S(=O)(=O)c2cn(CC(=O)Nc3ccc(F)cc3)c3cc4c(cc3c2=O)OCO4)cc1	/	/	3.1%	/	/	-5.9%
CCN(CC)S(=O)(=O)c1ccc(NC(=O)c2ccc(Cl)nc2)cc1	?	-29.6%	-4.9%	0.0%	4.65µM*	-8.7%
COc1ccccc1NC(=O)COC(=O)c1ccc(N2CCCC2=O)cc1	72.7%	-6.3%	5.9%	7.1%	10.9%	7.5%
CN(C)c1ccc(N=Nc2ccccc2C(=O)OCC(=O)N2CCCCCC2)cc1	-2.2%	49.8%	-14.9%	-42.9%	0.0%	-0.4%
CC1CN(C(=O)c2ccccc2OCc2ccc(Cl)cc2Cl)CC(C)O1 (stereo not given)	?	103.9%	0.3%	-2.0%	?	-2.0%
SMILES	Pf growth 48h	AmpC inh no detg	AmpC detergent	SARS PLpro yeast	Pf growth 96h	Sm TGR inh
Cc1ccccc1OCC(=O)Nc1ccc(S(=O)(=O)N(Cc2ccccc2)c2ccccc2)cc1	/	/	4.6%	/	/	-2.1%
O=C(c1ccc(N2CCN(C(=O)c3ccc(F)cc3F)CC2)cc1)c1cccc(F)c1	?	27.8%	-6.3%	-0.6%	10.4µM*	0.0%
CCOC(=O)c1cc(-c2ccccc2)sc1NC(=O)COC	0.0%	4.9%	0.0%	-1.2%	-14.0%	48.4%
CCn1c(C)c(C)c2cc(C(=O)Nc3cccc(Cl)c3)ccc21	?	-44.9%	-11.4%	-13.6%	14.7µM*	-31.1%
Cc1ccc(C)c(Cn2nc3c4ccccc4n(Cc4ccccc4)cc-3c2=O)c1	13.1µM*	-25.0%	2.0%	2.2%	9.7%	0.4%
Clc1cccc(C2NCc3ccccc3-n3cccc32)c1 (stereo not given)	?	2.9%	11.4%	-0.1%	9.7%	9.8%
Nc1cccc(C2=Nc3cccc4cccc(c34)N2)c1	39.9%	-5.1%	-11.4%	0.4%	?	-25.8%
COc1ccc(NC(=O)CSc2c(C)nn(-c3nnc(C)c(=O)[nH]3)c2C)cc1	-12.7%	-7.8%	-2.3%	-1.7%	11.7µM*	9.7%
CCC(C)Oc1ccccc1C1CC(=O)NC2=C1C(=O)CCC2 (stereo not given)	?	-11.9%	-2.1%	-0.9%	?	8.9%
CN(Cc1ccccc1)S(=O)(=O)c1ccc(N2CCCC2=O)cc1	?	-6.8%	?	0.2%	?	-8.7%
OCC1CCCN(Cc2cn(Cc3ccccc3)nc2-c2cc3ccccc3o2)C1 (stereo not given)	14.7µM*	36.6%	6.0%	-2.3%	-20.8%	?
C[N+]1(C)[C@@H]2CC(OC(=O)[C@H](CO)c3ccccc3)C[C@H]1[C@@H]1O[C@@H]12 (stereo not given in full)	-14.6%	-2.7%	-13.9%	1.3%	-7.6%	-16.7%
COc1ccc(CN2CCNCC2)cc1	175.3%	70.3%	0.1%	?	43.4%	50.1µM*
S=C=Nc1cccc(C2(N3CCCCC3)CCCCC2)c1	2.62µM*	24.8%	?	/	1.65µM*	?
CC(n1cnnn1)C12CC3CC(CC(C3)C1)C2 (stereo not given)	?	-12.5%	-3.9%	-1.5%	1.65µM*	7.5%
COc1ccc(CNC(=O)CCC2N=C3c4ccccc4N=C(SCC(=O)NCC4CCCO4)N3C2=O)cc1 (stereo not given)	?	36.9%	0.9%	1.2%	13.1µM*	1.3%
O=C1c2ccccc2C(=O)c2[nH]cnc21	?	-15.0%	-6.0%	1.0%	?	2.4%
CCCCCc1c(O)nc(SCC(=O)NCC2CCCO2)[nH]c1=O (stereo not given)	3.8%	-17.7%	-0.3%	-19.0%	0.465µM*	-3.6%
CCCn1c(CNC(=O)c2ccccc2)nc2ccccc21	1.6%	-18.4%	4.5%	4.5%	2.94µM*	-1.5%
O=C(C[N+]12CCC(CC1)C(C(O)(c1ccccc1)c1ccccc1)C2)c1ccc(Br)cc1 (stereo not given)	?	41.1%	-13.9%	0.2%	8.28µM*	2.7%
COc1ccc(C)cc1NC(=O)CCC(=O)Nc1nnc(C2CCCCC2)s1	24.0%	-18.9%	-12.1%	-2.2%	-1.1%	-2.9%
COc1ccc(-c2nc3c4ccccc4n(CC(=O)N4CCN(c5ccccc5F)CC4)c(=O)n3n2)cc1	/	/	-8.5%	/	/	22.2%
